# Measured values published in paper PMC4336329 (PLoS ONE, 2015).
# Screen size: about 310,000 compounds; about 14,000 (4.5%) showed an effect of 50% or more. The effect is printed as a negative number. The entries come from a sample that favours strong results as a whole.
# Target: human ether-à-go-go-related gene (hERG) potassium channel (human, UniProt Q12809)
# Assay: primary screen, population patch clamp on CHO cells stably expressing hERG; higher = less effect of the substance
# 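Note: peak tail current of the secondary pulse compared with the same well before compound.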
# human ether-à-go-go-related gene (hERG) potassium channel, sequence (Q12809 whole entry, looked up): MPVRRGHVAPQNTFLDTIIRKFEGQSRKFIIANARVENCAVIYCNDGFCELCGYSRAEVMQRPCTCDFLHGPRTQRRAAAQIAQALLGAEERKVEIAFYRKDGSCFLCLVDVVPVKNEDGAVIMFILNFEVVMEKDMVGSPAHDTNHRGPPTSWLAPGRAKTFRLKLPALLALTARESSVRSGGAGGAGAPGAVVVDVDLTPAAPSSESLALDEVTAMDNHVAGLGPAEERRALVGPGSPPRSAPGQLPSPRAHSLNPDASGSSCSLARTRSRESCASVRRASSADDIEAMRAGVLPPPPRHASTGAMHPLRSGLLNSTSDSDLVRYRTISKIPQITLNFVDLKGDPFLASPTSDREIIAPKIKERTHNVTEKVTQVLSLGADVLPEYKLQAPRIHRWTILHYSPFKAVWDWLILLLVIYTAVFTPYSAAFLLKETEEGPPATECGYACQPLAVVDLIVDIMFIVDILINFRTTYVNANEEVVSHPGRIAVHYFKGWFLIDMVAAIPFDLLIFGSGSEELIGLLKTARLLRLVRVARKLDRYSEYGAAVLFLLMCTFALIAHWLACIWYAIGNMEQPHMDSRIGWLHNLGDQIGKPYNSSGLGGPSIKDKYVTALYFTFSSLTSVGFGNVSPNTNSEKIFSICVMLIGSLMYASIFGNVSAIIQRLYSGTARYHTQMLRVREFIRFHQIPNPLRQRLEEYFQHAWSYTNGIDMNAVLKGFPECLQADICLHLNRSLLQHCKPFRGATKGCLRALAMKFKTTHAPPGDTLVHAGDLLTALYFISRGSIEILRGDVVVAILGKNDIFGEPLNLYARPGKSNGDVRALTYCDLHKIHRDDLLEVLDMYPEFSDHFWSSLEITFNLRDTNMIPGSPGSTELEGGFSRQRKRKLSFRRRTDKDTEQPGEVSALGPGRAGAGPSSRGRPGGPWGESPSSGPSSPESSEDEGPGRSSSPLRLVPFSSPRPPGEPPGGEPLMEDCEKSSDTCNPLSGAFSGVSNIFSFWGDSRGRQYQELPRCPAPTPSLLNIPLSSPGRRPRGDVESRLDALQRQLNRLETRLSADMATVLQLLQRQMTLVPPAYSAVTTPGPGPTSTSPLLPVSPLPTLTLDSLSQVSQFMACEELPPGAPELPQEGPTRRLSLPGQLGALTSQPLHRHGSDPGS
row,Compound,"hERG current change (%, negative = inhibition) at 10uM [%]"
1,Cc1ccc(C(=O)Nc2cccc(C(F)(F)F)c2)cc1Nc1ccccn1,-67.4
2,Cc1cccc(N2CCN(C(=O)C3CCN(c4nnc(-n5cccc5)s4)CC3)CC2C)c1 (stereo not drawn),-55.8
3,CCOC(=O)c1[nH]c2ccc(OC)cc2c1NC(=O)CCN1CCCC(C)C1 (stereo not drawn),-36.9
4,Cc1ccc2nc3c(c(Nc4cccc(O)c4)c2c1)CCC3.Cl,-70
5,CCOC(=O)CN(C#N)c1nc(C)cc(C)n1,-7.84
6,O=C(NCc1ccco1)/C(=C/c1ccc([N+](=O)[O-])cc1)NC(=O)c1ccco1,-69.5
7,COc1ccc(OCc2cc(C(=O)NC(C)Cc3cccnc3)no2)c(Cl)c1 (stereo not drawn),-36.3
8,COc1cccc(CN2CCN(Cc3cc(OC)c(OC)c(OC)c3)CC2)c1OC.O=C(O)C(=O)O,-8.03
9,Cc1ccc(CNC(=O)c2ccc(Cl)c(S(=O)(=O)N3CCCCC3)c2)cc1,-27.3
10,Cc1ccc(NC(=O)CCNC(=O)c2ccc(Cl)cc2)cc1F,9.19
11,CN(C)Cc1nc2c(c(=O)[nH]1)C1(CCCCC1)Cc1ccccc1-2,-11.7
12,COc1ccc(C(=O)Nc2ccc(N3CCN(C(C)=O)CC3)cc2)cc1[N+](=O)[O-],11.7
13,COc1ccc(-c2csc(NC(=O)C3CCN(C(=O)c4ccc(F)cc4)CC3)n2)cc1OC,-13.8
14,CC1CCCCN1C(=O)CN1CCC(c2nc3ccc(Cl)cc3[nH]2)CC1 (stereo not drawn),-60.2
15,Cc1[nH]c2ccccc2c1C(=O)C(=O)N1CCC2(CC1)OCCO2,7.95
16,O=[n+]1c2c(n([O-])c3cc(F)c(F)cc31)CCCC2,10.2
17,FC(F)(F)c1ccc(N2CCN(c3ncnc4c3nnn4Cc3ccccc3)CC2)nc1,-2.11
18,Cc1sc2ncnc(N3CCCCC3C)c2c1C (stereo not drawn),-13.6
19,COc1cccc(CNC(=O)CCNS(=O)(=O)c2ccc(Br)s2)c1,-10.2
20,CCc1c(C)nc2c(C)cccc2c1SCCC#N,17.7
21,O=c1[nH]c(CSc2nnc(-c3ccncc3)n2Cc2ccco2)nc2ccccc12,-58.2
22,COc1cc(OC)cc(-c2cc3nc4c(c(N5CCN(c6ncccn6)CC5)n3n2)CCCC4)c1,4.89
23,CCOc1cccc(C(=O)Nc2ccc3c(c2)OCCO3)c1,3.35

row,Compound,"hERG current change (%, negative = inhibition) at 10uM [%]"
1,Cc1cc(C)c(NC(=O)CN(C)CC(=O)N(C)CC(=O)Nc2c(Cl)cccc2Cl)c(C)c1,9.65
2,COC(=O)C1=C(C(=O)c2ccc(C)cc2)C(c2ccc(OC)c(OC)c2)n2nnnc2N1 (stereo not drawn),3.59
3,COc1ccc(CCNC(=O)c2cc3c(=O)n4cccc(C)c4nc3s2)cc1OC,21.3
4,CCN(CC)S(=O)(=O)c1ccc(N2CCOCC2)c(NC(=O)COc2ccccc2)c1,-11.1
5,Cc1cccc2cc3ccccc3nc12,4.66
6,COc1ccc(C2=Nn3c(nnc3-c3ccncc3)SC2)cc1OC,-70.8
7,Cc1nn(-c2ccccc2)c2c1C(O)CC(C)(C)C2 (stereo not drawn),17.8
8,COc1ccc(C2=NN(C(=O)CSc3nc(=O)n4cc(C)ccc4n3)C(c3ccc(C)cc3)C2)cc1 (stereo not drawn),-16.2
9,O=C1C=C(Nc2ccccc2)CC(c2ccccc2)C1 (stereo not drawn),9.51
10,O=C(NCCN1CCOCC1)c1cc([N+](=O)[O-])ccc1Cl,6.5
11,N=C1/C(=C\c2coc3ccccc3c2=O)C(=O)N=C2SC(c3ccncc3)=NN12,-59
12,CC(C)(C)c1ccc(C(=O)N2CCN(c3ccc(N4CCOCC4)nn3)CC2)cc1,-49.3
13,C(=N\Nc1nc(Nc2ccccc2)nc(Nc2ccccc2)n1)/c1cccnc1,-4.87
14,CCCCCn1nc(C)c(/C=N\NC(=O)c2cc(C)oc2C)c1C,-65.5
15,CCOc1cc2c(cc1C=O)OC(C)C2 (stereo not drawn),22.1
16,CN1/C(=C\C=C(C#N)C#N)C(C)(C)c2ccccc21,11.5
17,Cl.N=c1sccn1CC(=O)Nc1cc(S(=O)(=O)N2CCCC2)ccc1Cl,-39.5
18,Cc1ccc(NCc2nnc(SCCN3CCCCC3)n2CC2CCCO2)cc1Cl (stereo not drawn),-92.4
19,CCOC(=O)C1(CCCc2ccccc2)CCN(C(=O)Cn2nc(C)nc2C)CC1,-24.6
20,Cc1cc(C)c[n+](CC(=O)c2ccc(C)c([N+](=O)[O-])c2)c1.[Br-],-13.2
21,N#Cc1ccc(OCC(=O)Nc2cc(S(=O)(=O)N3CCCCC3)ccc2N2CCCCC2)cc1,-13.3
22,CC(CCN1CCN(c2ccccc2)CC1)c1ccccc1.Cl (stereo not drawn),-54.6
23,COC(=O)c1c(C)nc(C)c(C(=O)OC)c1-c1ccc(OC)cc1,-7.69

row,Compound,"hERG current change (%, negative = inhibition) at 10uM [%]"
1,Cc1cc(Cl)c(S(=O)(=O)N(C)C)cc1OCC(N)=O,10.5
2,CCOC(=O)c1ccc(NC(=S)NCCCN2CCN(C3CCCCC3)CC2)cc1,-53.7
3,Cc1cccc(-c2ncc(CN3CCCC(CO)(Cc4ccccc4C)C3)cn2)c1 (stereo not drawn),-11.4
4,O=C(NN=C(c1ccccc1)c1ccccc1)C(CCl)C1CCCCC1 (stereo not drawn),-2.74
5,CCOC(=O)c1cnc2ccc(C)cc2c1Sc1ccccc1C(=O)OC,-2.26
6,Cc1ccccc1-n1c(C)nc2sccc2c1=O,-2.18
7,CC(=O)c1cccc(NC(=O)CSc2nc(=O)n(CCN3CCOCC3)c3c2CCC3)c1,-17.6
8,CCOC(=O)N1CCN(C2CC(=O)N(c3ccc(C)cc3)C2=O)CC1 (stereo not drawn),1.62
9,Cc1csc(SC(C)c2nc3scc(-c4ccccc4)c3c(=O)[nH]2)n1 (stereo not drawn),6.61
10,CSc1ncccc1C(=O)OCC(=O)c1cccs1,19.4
11,COc1cc(SC)ccc1C(=O)OCC(=O)NC1CC1,7.53
12,CC(=O)c1cccc(NS(=O)(=O)c2ccc3c(c2)oc(=O)n3C)c1,-6.14
13,CCCCn1c(NC(=O)c2ccc(Br)o2)c(S(=O)(=O)c2ccccc2)c2nc3ccccc3nc21,-0.885
14,COc1ccc(C2C(CN3CCOCC3)C(=O)N2c2ccccc2)cc1 (stereo not drawn),9.52
15,c1ccc2cc(OCCN3CCCC3)ccc2c1,-33.1
16,CCCCCCNC(=O)c1cc(-c2ccco2)nc2ccccc12,-11.5
17,Cl.ClC(CCN1CCN(Cc2ccccc2)CC1)c1ccccc1 (stereo not drawn),-20.6
18,Cc1sc2ncnc(NCC(c3ccco3)N(C)C)c2c1C.O=C(O)C(=O)O (stereo not drawn),-33.7
19,C=CCn1c(SCCN2CCCC2)nc2c([nH]c3ccccc32)c1=O,-71.7
20,Cc1cccc(-c2noc(-c3ccno3)n2)c1,-53
21,CCOC(=O)N1CCN(C(=O)/C=C/c2ccc(OC)cc2)CC1,-17.8
22,COc1cc(SC)ccc1C(=O)OCc1nc2ccsc2c(=O)[nH]1,-30.6
23,CNC(=O)c1ccc(N(Cc2ccccc2C)S(C)(=O)=O)cc1,-6

row,Compound,"hERG current change (%, negative = inhibition) at 10uM [%]"
1,Cc1ccc(Cn2ccnc2C(=O)Nc2ccccc2)cc1,6.59
2,Cc1oc2nc(SCC(=O)NC3CCCCC3)nc(N)c2c1C,-14.8
3,O=C(Cn1cnnn1)NCCc1ccc(Cl)cc1Cl,-19.6
4,CCn1c(SCC(=O)Nc2cccc(C)n2)nnc1-c1ccco1,-50.9
5,Cl.O=c1[nH]c2ccccc2n1CCCN1CCCCC1,16.5
6,Cc1ccc(OCC(O)CN2CCN(CC(O)COC(C)C)CC2)c(C(C)(C)C)c1 (stereo not drawn),-65.2
7,CCOn1c(=O)c(-c2ccc(Br)cc2)[n+]([O-])c2ccccc21,13.6
8,Cc1ccc(NC(=O)c2sc(C)nc2C)c(C)c1,1.97
9,Cc1cccc(S(=O)(=O)N2CCC(CO)(Cc3ccccc3)CC2)c1,-2.74
10,COc1cc(NC(=O)c2ccccc2C)c(OC)cc1NC(=O)CN1CCOCC1,-7.78
11,CCCCCC(=O)N1CC2(CC(c3cccc(NC(=O)CC)c3)=NO2)C[C@H]1C(N)=O (stereo partly drawn),-11.6
12,Cc1c(C(=O)Nc2cccc(S(=O)(=O)N3CCCC3)c2)oc2ccccc12,5.98
13,COc1cccc(CNn2cnnc2)c1OCc1ccccc1F,6.85
14,Cc1ccc(-n2c(SCC(=O)Nc3ccc4c(c3)OCCO4)nnc2-c2ccco2)cc1,-30.9
15,CCOC(=O)C1CCCN(C(=O)CCCn2nc(C)n3c(cc4sccc43)c2=O)C1 (stereo not drawn),-49.3
16,COc1ccc(C(CC(=O)N2CCCC(C)C2)c2c(OC)cc(OC)c3c(-c4ccccc4)cc(=O)oc23)cc1 (stereo not drawn),8.57
17,O=C(NC1CCCCC1)C1CC(=O)N(CCc2ccccc2)C1 (stereo not drawn),-7.01
18,CC(=O)c1ccc(OCC(=O)OC(C)C(=O)NC2CCCCC2C)cc1 (stereo not drawn),26.9
19,Cc1nn(Cc2ccccc2Cl)c2sc(C(=O)OC3CCCC3=O)cc12 (stereo not drawn),-4.19
20,O=C(c1ccccc1)N1CCN(c2ccc([N+](=O)[O-])c(NCc3cccnc3)c2)CC1,-69.7
21,Cc1ccc(SCC(=O)OCC(=O)NC2CCCCCCC2)cc1,-4.33
